# For part of these data: Measured potencies and affinities stand elsewhere. Activity calls are given as the source filed them.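 The calls were made as follows, unless noted: active = membrane potential signal rise above negative control mean plus 3 SD in both duplicates, also active in the earlier TRPC4 screen; inactive = the rest.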
# Tests used:
# [1] = tested on: TRPC4 beta (transient receptor potential cation channel C4), mouse; test: TRPC4 cation channel opening, retest – cell-based, Fluo4 calcium, HEK293 TRPC4beta/mu-opioid, duplicates, 10 µM, confirmation (AID 2426;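 active = fluorescence ratio normalized to control raised more than 50% in primary screen plus both repeat runs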); settings: Fluo4 calcium fluorescence, at 10 µM; active compounds read high
# [2] = tested on: transient receptor potential cation channel C4 beta (TRPC4), mouse; test: TRPC4 cation channel opening, second retest – cell-based, second round, Fluo4, HEK293 TRPC4beta/mu-opioid, 1 µM, confirmation (AID 2461;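 active = primary screen active and over 50% activation in each of two duplicate runs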); settings: Fluo4 calcium fluorescence, at 1 µM; active compounds read high
# [3] = tested on: TRPC4 (transient receptor potential cation channel C4 beta), mouse; test: potentiation of DAMGO EC20 TRPC4 response – cell-based, second round, Fluo-4, HEK293 TRPC4beta/mu-opioid, 1 µM, confirmation (AID 2554;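 active = primary screen hit whose fluorescence ratio, in both repeats, exceeds the weak agonist control mean by 3 SD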); settings: DAMGO EC20, Fluo-4 calcium flux, at 1 µM; active compounds read high
# [4] = tested on: TRPC4 beta (transient receptor potential cation channel C4), mouse; test: potentiation of DAMGO EC20 TRPC4 response – cell-based, Fluo-4, HEK293 TRPC4beta/mu-opioid, confirmation (AID 2555;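 active = primary screen hit whose calcium fluorescence ratio, in both repeats, exceeds the weak agonist control mean by 3 SD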); settings: DAMGO EC20, Fluo-4 calcium flux, at 10 µM; active compounds read high
# [5] = target: Short transient receptor potential channel 4 (Mus musculus) (UniProt Q9QUQ5); test: blockers of DAMGO-evoked TRPC4 calcium flux – cell-based, Fluo4, HEK293 TRPC4beta/mu-opioid, confirmation (AID 2636;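 active = calcium signal cut by more than 3 SD below the full-agonist control yet still positive, in both repeats and the earlier primary screen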); settings: at 10 µM; active compounds read high
# Sequence of Short transient receptor potential channel 4 (Mus musculus) (Q9QUQ5 whole entry, looked up): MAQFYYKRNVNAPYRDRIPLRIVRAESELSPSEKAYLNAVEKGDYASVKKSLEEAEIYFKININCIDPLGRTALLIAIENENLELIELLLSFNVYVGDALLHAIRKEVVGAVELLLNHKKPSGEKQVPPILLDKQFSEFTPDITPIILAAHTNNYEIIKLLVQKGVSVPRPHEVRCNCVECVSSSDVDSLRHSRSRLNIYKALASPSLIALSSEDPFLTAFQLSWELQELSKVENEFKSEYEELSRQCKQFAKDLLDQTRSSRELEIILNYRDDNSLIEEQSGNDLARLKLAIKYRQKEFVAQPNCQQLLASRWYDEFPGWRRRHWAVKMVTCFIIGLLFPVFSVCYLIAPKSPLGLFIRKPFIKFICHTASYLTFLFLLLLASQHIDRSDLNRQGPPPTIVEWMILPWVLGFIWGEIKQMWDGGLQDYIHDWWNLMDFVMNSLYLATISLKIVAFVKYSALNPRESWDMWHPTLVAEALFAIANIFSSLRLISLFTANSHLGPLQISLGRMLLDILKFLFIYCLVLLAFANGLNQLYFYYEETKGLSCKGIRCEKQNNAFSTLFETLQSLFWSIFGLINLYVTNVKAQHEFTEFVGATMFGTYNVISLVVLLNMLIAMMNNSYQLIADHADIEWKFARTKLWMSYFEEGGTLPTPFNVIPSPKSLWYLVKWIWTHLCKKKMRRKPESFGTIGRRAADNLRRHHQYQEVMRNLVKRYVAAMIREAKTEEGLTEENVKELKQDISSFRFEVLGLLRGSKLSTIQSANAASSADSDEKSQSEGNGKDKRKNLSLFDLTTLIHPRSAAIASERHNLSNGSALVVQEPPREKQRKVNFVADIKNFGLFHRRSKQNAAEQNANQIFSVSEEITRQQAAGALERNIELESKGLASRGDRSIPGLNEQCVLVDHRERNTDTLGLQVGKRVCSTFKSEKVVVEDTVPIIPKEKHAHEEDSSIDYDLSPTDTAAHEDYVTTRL
# [6] = target: Short transient receptor potential channel 4 (Mus musculus) (UniProt Q9QUQ5); test: blockers of DAMGO-evoked TRPC4 calcium flux – cell-based, second round, Fluo4, HEK293 TRPC4beta/mu-opioid, 1 µM, confirmation (AID 2637;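 active = calcium signal ratio cut to more than 3 SD under the fully stimulated control mean yet still positive, in both repeats and the primary screen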;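 as to inhibition: percent of integrated ratio relative to wells lacking test compound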); settings: at 1 µM; active compounds read high
# [7] = target: Short transient receptor potential channel 4 (Mus musculus) (UniProt Q9QUQ5); test: calcium entry via TRPC4 opening agents – cell-based, HEK293 TRPC4/mu-opioid, Fluo-4 calcium, dose response (AID 434937;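 active = primary screen activator hit with a dose response curve and TRPC4 channel activation at any tested dose; inactive = no activation, no dose response, or not a primary hit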)
# [8] = target: Short transient receptor potential channel 4 (Mus musculus) (UniProt Q9QUQ5); test: potentiation of DAMGO-evoked TRPC4 calcium signal – cell-based, HEK293 TRPC4/mu-opioid, Fluo-4 calcium, EC20 DAMGO, dose response (AID 434941;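 active = earlier screen potentiator hit that boosts the TRPC4 ion channel at some dose, with a dose response; inactive = no potentiation, no dose response, or not a prior hit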;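 also: calcium entry triggered by an EC20 dose of DAMGO at the co-expressed mu-opioid receptor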)
# [9] = target: Short transient receptor potential channel 6 (Mus musculus) (UniProt Q61143); test: TRPC6 blockade by TRPC4 inhibitor hits – cell-based, HEK293, membrane potential dye, duplicate, selectivity assay for TRPC4 inhibitor project, confirmation (AID 434948;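 active = active in primary screen and both duplicates, each dropping signal beyond three positive-control SD with fluorescence still positive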); settings: HEK293 TRPC6, membrane potential dye fluorescence, at 10 µM, stimulated with maximal-effect acetylcholine; active compounds read high
# Sequence of Short transient receptor potential channel 6 (Mus musculus) (Q61143 whole entry, looked up): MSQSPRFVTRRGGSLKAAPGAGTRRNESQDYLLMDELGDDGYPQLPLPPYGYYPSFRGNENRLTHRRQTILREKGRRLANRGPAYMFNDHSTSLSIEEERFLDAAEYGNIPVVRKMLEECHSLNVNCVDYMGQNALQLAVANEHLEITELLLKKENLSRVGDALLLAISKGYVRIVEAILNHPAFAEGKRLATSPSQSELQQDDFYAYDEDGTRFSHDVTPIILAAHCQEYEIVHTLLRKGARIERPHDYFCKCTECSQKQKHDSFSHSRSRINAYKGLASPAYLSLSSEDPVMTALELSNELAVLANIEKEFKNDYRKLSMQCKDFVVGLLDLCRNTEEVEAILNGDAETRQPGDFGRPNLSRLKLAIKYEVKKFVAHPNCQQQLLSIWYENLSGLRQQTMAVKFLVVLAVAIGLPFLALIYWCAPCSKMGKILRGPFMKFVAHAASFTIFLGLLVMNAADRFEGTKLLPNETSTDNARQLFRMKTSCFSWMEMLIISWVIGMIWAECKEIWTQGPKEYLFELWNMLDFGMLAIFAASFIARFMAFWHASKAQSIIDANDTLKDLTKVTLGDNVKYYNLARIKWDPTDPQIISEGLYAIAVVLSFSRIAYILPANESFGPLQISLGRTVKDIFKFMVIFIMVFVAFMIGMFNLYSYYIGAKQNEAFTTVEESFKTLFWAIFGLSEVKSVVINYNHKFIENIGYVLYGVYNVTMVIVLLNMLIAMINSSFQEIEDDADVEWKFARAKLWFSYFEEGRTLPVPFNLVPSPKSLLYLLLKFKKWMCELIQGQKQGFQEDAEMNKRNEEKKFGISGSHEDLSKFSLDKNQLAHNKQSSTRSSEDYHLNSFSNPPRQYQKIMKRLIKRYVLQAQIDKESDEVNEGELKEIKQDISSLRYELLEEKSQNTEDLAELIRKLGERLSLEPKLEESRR
# [10] = target: Short transient receptor potential channel 6 (Mus musculus) (UniProt Q61143); test: TRPC6 opening by TRPC4 activator hits – cell-based, HEK293, membrane potential dye, duplicate, selectivity assay for TRPC4 activator project, confirmation (AID 434950); settings: HEK293 TRPC6, membrane potential fluorescence, at 10 µM; activation: active compounds read high; outcome: activation
# [11] = target: Short transient receptor potential channel 6 (Mus musculus) (UniProt Q61143); test: positive modulators of mouse TRPC6 channel – HEK293 cells, membrane potential dye, duplicate, selectivity assay for TRPC4 potentiator project, confirmation (AID 434952;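 active = compound raising the membrane signal above positive-control mean plus 3 SD in both repeats, and a primary screen hit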); settings: HEK293 TRPC6, membrane potential dye fluorescence, at 10 µM, maximal acetylcholine added after compound; active compounds read high
# [12] = target: Short transient receptor potential channel 4 (Mus musculus) (UniProt Q9QUQ5); test: calcium flux activators in TRPC4/5HT1a cells, counter-screen for TRPC4 activator project, cell-based, second counter screen, HEK293 TRPC4/5HT1a, Fluo-4 (AID 434977;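 active = calcium signal rise above buffer-control mean plus 5 SD in both duplicates, and also a hit in the primary screen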); settings: Fluo-4 calcium flux, at 10 µM; active compounds read high
# [13] = serotonin-gated TRPC4 signal block – cell-based, second counter screen, HEK293 TRPC4/5HT1a, Fluo-4, counter-screen for TRPC4 inhibitor project, confirmation (AID 434978;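 active = primary screen active whose calcium signal fell more than 3 SD beyond the full-serotonin control mean in both duplicate plates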;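 as to outcome: serotonin given first at submaximal then at maximal dose after compound preincubation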); settings: Fluo-4 calcium flux, at 10 µM, serotonin added to trigger calcium flux; active compounds read high
# [14] = tested on: TRPC4 (mouse), co-expressed with 5HT1a in HEK293; test: enhancement of serotonin-evoked TRPC4 response – cell-based, second counter screen, HEK293 TRPC4/5HT1a, Fluo-4, counter-screen for TRPC4 potentiator project, confirmation (AID 434979;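 active = signal rise over 3 SD above mean of control wells given weak agonist, in both repeats and first screen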); settings: Fluo-4 calcium flux, at 10 µM, serotonin added at its EC20 dose; active compounds read high
# [15] = nonspecific calcium rise without TRPC4 – cell-based, HEK293 mu-opioid receptor line, counter-screen for TRPC4 activator project, confirmation (AID 449723;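 active = hit in primary screen, with calcium signal over 5 SD above buffer well mean in both duplicates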;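 also: counter screen cells carry the mu-opioid receptor alone and lack TRPC4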); settings: HEK293 mu-opioid cells, Fluo-4 calcium fluorescence, at 10 µM; active compounds read high
# [16] = nonspecific potentiation of DAMGO calcium response – cell-based, HEK293 mu-opioid receptor line, counter-screen for TRPC4 allosteric potentiator project, confirmation (AID 449724;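 active = calcium signal rise more than 3 SD above the low-dose agonist control mean, in both duplicate plates and the primary screen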); settings: HEK293 mu-opioid receptor cells, Fluo-4 calcium flux, at 10 µM, compound added before EC20 DAMGO stimulus; active compounds read high
SMILES,outcome [1],outcome [2],outcome [3],outcome [4],inhibition [5],outcome [6],outcome [7],outcome [8],outcome [9],outcome [10],outcome [11],outcome [12],inhibition [13],outcome [14],outcome [15],outcome [16],inhibition [6],outcome [13],inhibition [9],outcome [5]
COc1cc(/C=C2\SC(=O)N(c3ccccc3Cl)C2=O)cc([N+](=O)[O-])c1O,inactive,inactive,inactive,inactive,84% (active),inactive,inactive,inactive,inactive,inactive,inactive,inactive,26% (active),inactive,inactive,inactive,,,,
CCc1nc2ccccc2n1Cc1ccccc1OC,inactive,inactive,inactive,inactive,66% (active),,inactive,inactive,inactive,inactive,inactive,inactive,43.4% (active),inactive,inactive,inactive,48% (active),,,
CC12CC3(C)CC(C)(C1)CC(NC(=O)N1CCCC1)(C2)C3,inactive,inactive,inactive,inactive,76% (active),inactive,inactive,inactive,inactive,inactive,inactive,inactive,,inactive,inactive,inactive,,inactive,,
N#Cc1cccc2c1-c1ccccc1/C2=N/NC(N)=O,inactive,inactive,inactive,inactive,86% (active),,inactive,inactive,inactive,inactive,inactive,inactive,19.9% (active),inactive,inactive,inactive,81% (active),,,
O=C(Nc1ccccc1Oc1cccnc1)C1CCCN(Cc2cccc(Cl)c2)C1 (stereo not given),inactive,inactive,inactive,inactive,89% (active),inactive,inactive,inactive,inactive,inactive,inactive,inactive,33.5% (active),inactive,inactive,inactive,,,,
Nc1c2c(nc3c1CCCC3)CCCC2 (tested in a mixture with another compound),inactive,inactive,inactive,inactive,94% (active),,inactive,inactive,inactive,inactive,inactive,inactive,18.3% (active),inactive,inactive,inactive,60% (active),,,
CC(=O)N(c1ccc(Cl)cc1)c1c[nH]c2ccccc12,inactive,inactive,inactive,inactive,94% (active),inactive,inactive,inactive,inactive,inactive,inactive,inactive,22.3% (active),inactive,inactive,inactive,,,,
Cc1cc(Nc2ccccc2)nc2cc(O)ccc12,inactive,inactive,inactive,inactive,93% (active),,inactive,inactive,inactive,inactive,inactive,inactive,14.4% (active),inactive,inactive,inactive,52% (active),,,
OC(COc1ccccc1)CN1C2=NCCCN2c2ccccc21 (stereo not given),inactive,inactive,inactive,inactive,84% (active),inactive,inactive,inactive,inactive,inactive,inactive,inactive,,inactive,inactive,inactive,,inactive,,
OCC1(Cc2ccccc2)CCCN(Cc2cnn(-c3ccccc3)c2)C1 (stereo not given),inactive,inactive,inactive,inactive,91% (active),,inactive,inactive,inactive,inactive,inactive,inactive,36.1% (active),inactive,inactive,inactive,42% (active),,,
COc1cc(/C=C2\SC(=S)N(NS(=O)(=O)c3ccc(C)cc3)C2=O)cc(OC)c1OC,inactive,inactive,inactive,inactive,95% (active),inactive,inactive,inactive,inactive,inactive,inactive,inactive,34.5% (active),inactive,inactive,inactive,,,,
Cc1ccc2nc(C)cc(Nc3ccc4c(c3)OCCO4)c2c1,inactive,inactive,inactive,inactive,90% (active),inactive,inactive,inactive,,inactive,inactive,inactive,,inactive,inactive,inactive,,inactive,50% (active),
Cc1ccccc1C(=O)NC1CC2CCC(C1)N2Cc1ccccc1 (stereo not given),inactive,inactive,inactive,inactive,68% (active),,inactive,inactive,inactive,inactive,inactive,inactive,43.3% (active),inactive,inactive,inactive,47% (active),,,
Cc1ccn2c(CNCCCn3cccn3)c(C(=O)N3CCCCCC3)nc2c1,inactive,inactive,inactive,inactive,78% (active),,inactive,inactive,inactive,inactive,inactive,inactive,,inactive,inactive,inactive,47% (active),inactive,,
CCOc1ccc(NC(=O)c2c[nH]n3c(=O)cc(C4CCN(C(=O)OC(C)(C)C)CC4)nc23)cc1,inactive,inactive,inactive,inactive,50% (active),inactive,inactive,inactive,inactive,inactive,inactive,inactive,43.4% (active),inactive,inactive,inactive,,,,
Cc1cc(Nc2cccc(O)c2)c2ccccc2n1,inactive,inactive,inactive,inactive,86% (active),inactive,inactive,inactive,,inactive,inactive,inactive,,inactive,inactive,inactive,,inactive,55% (active),
OCCCNc1c2ccccc2nc2ccccc12,inactive,inactive,inactive,inactive,92% (active),inactive,inactive,inactive,,inactive,inactive,inactive,41.8% (active),inactive,inactive,inactive,,,39.5% (active),
O=C(CCc1ccccc1)Nc1ccnn1C1CCN(C/C=C/c2ccccc2)CC1,inactive,inactive,inactive,inactive,,inactive,inactive,inactive,inactive,inactive,inactive,inactive,17.3% (active),inactive,inactive,inactive,,,,inactive
C=C(c1ccc(O)cc1)c1ccc(O)cc1,inactive,inactive,inactive,inactive,89% (active),,inactive,inactive,inactive,inactive,inactive,inactive,29.6% (active),inactive,inactive,inactive,47% (active),,,
C#Cc1ccc(CN2CCCC(C(=O)Nc3ccccc3Oc3cccnc3)C2)cc1 (stereo not given),inactive,inactive,inactive,inactive,92% (active),,inactive,inactive,inactive,inactive,inactive,inactive,21.7% (active),inactive,inactive,inactive,39% (active),,,
CCCCc1nc2ccccc2c(N)c1CCC (tested in a mixture with another compound),inactive,inactive,inactive,inactive,96% (active),,inactive,inactive,,inactive,inactive,inactive,32.6% (active),inactive,inactive,inactive,69% (active),,18% (active),
CC(C)c1ccc(S(=O)(=O)/N=C2\C=C(NS(=O)(=O)c3ccccc3)C(=O)c3ccccc32)cc1,inactive,inactive,inactive,inactive,81% (active),inactive,inactive,inactive,,inactive,inactive,inactive,19.2% (active),inactive,inactive,inactive,,,21.5% (active),
OCCNc1nc(NCc2ccccc2)c2ccccc2n1,inactive,inactive,inactive,inactive,96% (active),,inactive,inactive,inactive,inactive,inactive,inactive,21.4% (active),inactive,inactive,inactive,61% (active),,,
O=S(=O)(c1ccccc1)N1CCN(C/C=C/c2ccccc2)CC1,inactive,inactive,inactive,inactive,93% (active),inactive,inactive,inactive,inactive,inactive,inactive,inactive,,inactive,inactive,inactive,,inactive,,
CN(C)C(CNC(=O)CCc1nc2ccccc2s1)c1ccccc1 (stereo not given),inactive,inactive,inactive,inactive,96% (active),,inactive,inactive,inactive,inactive,inactive,inactive,,inactive,inactive,inactive,86% (active),inactive,,
COc1cccc(Cn2c(Oc3ccccc3)nc3c2c(=O)n(C)c(=O)n3C)c1,inactive,inactive,inactive,inactive,81% (active),,inactive,inactive,inactive,inactive,inactive,inactive,40.4% (active),inactive,inactive,inactive,43% (active),,,
CCOC(=O)C1(Cc2ccccc2C)CCCN(Cc2ccc(NC(C)=O)cc2)C1 (stereo not given),inactive,inactive,inactive,inactive,83% (active),inactive,inactive,inactive,inactive,inactive,inactive,inactive,,inactive,inactive,inactive,,inactive,,
COC(=O)c1cccc(Nc2c3c(nc4ccccc24)CCC3)c1,inactive,inactive,inactive,inactive,96% (active),inactive,inactive,inactive,inactive,inactive,inactive,inactive,30.4% (active),inactive,inactive,inactive,,,,
c1csc(CNc2nc(-c3cccs3)nc3ccccc23)c1,inactive,inactive,inactive,inactive,78% (active),inactive,inactive,inactive,inactive,inactive,inactive,inactive,29.7% (active),inactive,inactive,inactive,,,,
CCOC(=O)C1(Cc2cccc(F)c2)CCN(Cc2c(C)nn(CC)c2C)CC1,inactive,inactive,inactive,inactive,86% (active),inactive,inactive,inactive,inactive,inactive,inactive,inactive,,inactive,inactive,inactive,,inactive,,

# Reference: PubChem BioAssay
